Experimental data from PubChem BioAssay AID777 (Sanford-Burnham Center for Chemical Genomics, 2007).
In all, about 96,000 compounds went through this assay and about 19,000 (20%) were called active. Not all results are given here. Unmarked numbers belong to inactive results.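 The calls were made as follows: active = blocking of liver enzyme CYP2C9 beyond about 50% at 5 µM (limit read from the data); inactive = the rest.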

Each compound was assayed against Cytochrome P450 2C9 (Homo sapiens) (UniProt P11712) (assay: blockers of cytochrome P450 2C9 activity – biochemical, luminescence, ADME assay, primary screen (AID 777)). Conditions: CYP2C9 Supersomes, luciferin-H conversion, at 5 µM, hits give high values.
Cytochrome P450 2C9 (Homo sapiens), sequence (P11712 whole entry, looked up): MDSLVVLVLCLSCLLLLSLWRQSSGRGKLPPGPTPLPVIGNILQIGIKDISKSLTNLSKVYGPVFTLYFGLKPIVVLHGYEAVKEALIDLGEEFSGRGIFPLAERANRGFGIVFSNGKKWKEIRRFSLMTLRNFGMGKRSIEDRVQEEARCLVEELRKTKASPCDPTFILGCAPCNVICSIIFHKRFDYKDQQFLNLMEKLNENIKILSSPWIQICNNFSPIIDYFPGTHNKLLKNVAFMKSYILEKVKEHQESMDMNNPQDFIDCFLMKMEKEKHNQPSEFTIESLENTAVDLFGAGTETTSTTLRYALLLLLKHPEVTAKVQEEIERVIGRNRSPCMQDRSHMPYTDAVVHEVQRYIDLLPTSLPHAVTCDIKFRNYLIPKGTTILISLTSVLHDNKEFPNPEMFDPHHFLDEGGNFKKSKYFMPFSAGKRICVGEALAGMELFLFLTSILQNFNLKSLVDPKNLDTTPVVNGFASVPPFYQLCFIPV

**Q.** With `CCC(=O)OCc1c(C(F)(F)F)nn(C)c1Oc1cccc(C(F)(F)F)c1` as the compound, how does the inhibition read?
**A.** The inhibition was 34%.

**Q.** For `O=C(O)CSCc1nc2ccccc2s1`, which inhibition is on record?
**A.** Its inhibition is -9.7%.

**Q.** `CC1Cc2ccccc2N1C(=O)c1cc2sccc2n1Cc1ccccc1` (stereo not drawn) was tested. Which inhibition did it give?
**A.** The inhibition was 61.6% (active).

**Q.** For `CN(C)C(=O)c1cc(Br)ccc1Cl`, which inhibition is on record?
**A.** The inhibition was -6.9%.

**Q.** `COC(=O)c1ccc(Oc2nc(Nc3ccc(F)cc3)nc(N3CCCC3)n2)cc1` was tested. Which inhibition did it give?
**A.** The inhibition was 31.9%.

**Q.** For `Cc1ccc(SCCC(=O)OCC(=O)Nc2ncc(Cl)cc2Cl)cc1`, which inhibition is on record?
**A.** Its inhibition is 37.2%.

**Q.** Which inhibition does the source give for `CNC(=O)c1c(NC(NC(=O)c2ccco2)C(=O)c2ccc(Cl)cc2)sc2c1CCCC2` (stereo not drawn) here?
**A.** The inhibition was 46.5%.

**Q.** With `CN1CCC2(CC1)NC(=O)NC2=O` as the compound, how does the inhibition read?
**A.** Its inhibition is -9.5%.

**Q.** Which inhibition does the source give for `O=C(NCCCN1CCCCC1)c1ccc2c(c1)NC(=O)C(N1CCOCC1)S2` (stereo not drawn) here?
**A.** The inhibition was -7.1%.

**Q.** For `O=C(Nc1ccccc1N1CCN(C(=O)c2ccccc2)CC1)c1ccc2c(c1)OCO2`, which inhibition is on record?
**A.** Its inhibition is 83.3% (active).

**Q.** Which inhibition does the source give for `CC(C)c1ccc(N2CC(C(=O)Nc3nccs3)CC2=O)cc1` (stereo not drawn) here?
**A.** Its inhibition is 78.1% (active).

**Q.** Which inhibition does the source give for `CC(=NCc1ccco1)c1c(C(F)(F)F)[nH]n(-c2nc3ccccc3s2)c1=O` here?
**A.** Its inhibition is 64.2% (active).

**Q.** How did the inhibition turn out when `O=c1ccn(Cc2ccccc2Cl)cc1` was run?
**A.** Its inhibition is -5.8%.

**Q.** How did the inhibition turn out when `O=c1cc(CSc2ccccn2)nc(N2CCN(c3ccccc3)CC2)[nH]1` was run?
**A.** The inhibition was 3.6%.

**Q.** `Cc1ccc(NC(=O)Cn2nc(C)c3ccccc3c2=O)c(C)c1` was tested. Which inhibition did it give?
**A.** Its inhibition is -59.3%.

**Q.** `CC(=O)NC(Cc1ccc(F)cc1)C(=O)O` (stereo not drawn) was tested. Which inhibition did it give?
**A.** The inhibition was 6.7%.

**Q.** How did the inhibition turn out when `COc1cc(NS(=O)(=O)c2ccc(NC(C)=O)cc2)cc(OC)c1` was run?
**A.** The inhibition was 43.7%.

**Q.** Which inhibition does the source give for `CCCNS(=O)(=O)c1ccc2c(c1)CCCN2C(C)=O` here?
**A.** Its inhibition is 4.5%.

**Q.** Which inhibition does the source give for `CCN(CC)S(=O)(=O)c1ccc(N2CCOCC2)c(C(=O)O)c1` here?
**A.** Its inhibition is 19.3%.

**Q.** Which inhibition does the source give for `CCCNC(=S)NC1CC2CCCC(C1)N2CC(C)C` (stereo not drawn) here?
**A.** Its inhibition is -4.2%.

**Q.** For `O=C(Nc1ccccc1F)c1cc(S(=O)(=O)N2CCCCC2)cs1`, which inhibition is on record?
**A.** The inhibition was 75.6% (active).

**Q.** `C=C(C)C(=O)Nc1cccc(C(C)=O)c1` was tested. Which inhibition did it give?
**A.** The inhibition was 1.4%.

**Q.** For `COc1ccc(OCc2ccc(-c3nc4ccccc4c(=O)n3N)o2)cc1`, which inhibition is on record?
**A.** The inhibition was 45.5%.

**Q.** With `COCCNC(=O)c1snc2ccc(Cl)cc12` as the compound, how does the inhibition read?
**A.** The inhibition was -11.2%.

**Q.** Which inhibition does the source give for `CSc1nc(O)c(Cc2ccccc2)c(=O)[nH]1` here?
**A.** The inhibition was 7.9%.

**Q.** Which inhibition does the source give for `Cc1cc(C)c2c(n1)nn1c(-n3ccnc3)cc(C)nc21` here?
**A.** The inhibition was -4.3%.

**Q.** How did the inhibition turn out when `O=C(Nc1nnc(SCc2ccc(Cl)cc2Cl)s1)C1COc2ccccc2O1` (stereo not drawn) was run?
**A.** Its inhibition is 67.2% (active).

**Q.** How did the inhibition turn out when `C=CCOc1cccc(CNn2cn[nH]c2=S)c1` was run?
**A.** Its inhibition is -16.1%.

**Q.** Which inhibition does the source give for `O=C(Cn1cnc2ccccc2c1=O)NCC1COc2ccccc2O1` (stereo not drawn) here?
**A.** The inhibition was 61.2% (active).

**Q.** How did the inhibition turn out when `CCn1cc(C(=O)N2CCN(C3CCCCC3)CC2)c2cc(OC)c(OC)cc2c1=O` was run?
**A.** Its inhibition is 19%.

**Q.** Which inhibition does the source give for `O=C1CC(NNc2ccccc2)C(=O)N1c1cccc(Cl)c1` (stereo not drawn) here?
**A.** Its inhibition is 0.1%.

**Q.** Which inhibition does the source give for `O=C1C(=O)N(c2ccccc2)c2ccccc21` here?
**A.** Its inhibition is 4.1%.

**Q.** Which inhibition does the source give for `N#Cc1ccc(Oc2cc(C(F)(F)F)nc(-c3ccccn3)n2)cc1` here?
**A.** The inhibition was 42%.

**Q.** `CCn1c(COc2cccc(OC)c2)nnc1SCC(=O)N1CCOCC1` was tested. Which inhibition did it give?
**A.** The inhibition was 15.4%.

**Q.** How did the inhibition turn out when `CCC(=O)Nc1ccccc1N1CCN(S(C)(=O)=O)CC1` was run?
**A.** The inhibition was -0.9%.

**Q.** Which inhibition does the source give for `Nc1ccc(C(=O)OCC(=O)NC2CCCc3ccccc32)cc1[N+](=O)[O-]` (stereo not drawn) here?
**A.** Its inhibition is -4.1%.

**Q.** Which inhibition does the source give for `CCNC(=S)NNC(=O)Cc1ccccc1` here?
**A.** Its inhibition is 1.3%.

**Q.** How did the inhibition turn out when `COc1cccc(N(CC(=O)NC2CCCC2)C(=O)Cn2nnc(-c3ccc(C)cc3)n2)c1` was run?
**A.** Its inhibition is 59.1% (active).

**Q.** How did the inhibition turn out when `Cc1cc(=O)oc2ccc(OCC(=O)O)cc12` was run?
**A.** Its inhibition is 11.6%.

**Q.** For `COCCn1c(CN(Cc2ccccc2)Cc2ccccc2)nc2c1c(=O)n(C)c(=O)n2C`, which inhibition is on record?
**A.** Its inhibition is 96.4% (active).

**Q.** Which inhibition does the source give for `CC(C)(C)c1cc2cccnc2n1Cc1cccc(F)c1` here?
**A.** Its inhibition is 6.5%.

**Q.** Which inhibition does the source give for `COC(CNC(=O)Cn1ncc2ccsc2c1=O)OC` here?
**A.** The inhibition was -15.8%.

**Q.** How did the inhibition turn out when `Cc1[nH]c(=O)c(C(=O)/C=C/c2ccccc2)c2c1CCCC2` was run?
**A.** The inhibition was -14.6%.

**Q.** Which inhibition does the source give for `CN(Cc1ccccc1)Cc1ccccc1F` here?
**A.** The inhibition was -5%.

**Q.** How did the inhibition turn out when `CCCN1C(=O)C(NC(C)=O)c2cc(OC)ccc21` (stereo not drawn) was run?
**A.** The inhibition was -5.4%.

**Q.** With `CCCCOC(=O)c1[nH]c(C)c(C(=O)OC)c1C` as the compound, how does the inhibition read?
**A.** Its inhibition is 61.2% (active).

**Q.** Which inhibition does the source give for `COc1cc(OC)cc(C(=O)Nc2ccc(-c3nc4ccccc4o3)c(O)c2)c1` here?
**A.** Its inhibition is -18.6%.

**Q.** With `COc1ccc(OC)c(NC(=O)CSc2nc3cccnc3n2C)c1` as the compound, how does the inhibition read?
**A.** Its inhibition is 7.6%.

**Q.** How did the inhibition turn out when `CCOC(=O)c1c(CN2CCOCC2)n(-c2ccccc2)c2ccc(O)cc12` was run?
**A.** Its inhibition is 38.1%.

**Q.** `ON=C1/C(=N\O)CC2(C/C1=N/O)OCCO2` was tested. Which inhibition did it give?
**A.** Its inhibition is -14.6%.

**Q.** `CCOc1ccccc1C1C(C(=O)OC)=CN(C)C=C1C(=O)OC` was tested. Which inhibition did it give?
**A.** Its inhibition is 39.1%.

**Q.** How did the inhibition turn out when `c1ccc(CSc2nnc(-c3ccco3)n2Cc2ccccc2)cc1` was run?
**A.** The inhibition was 31.7%.

**Q.** For `Cn1ccs/c1=N\S(=O)(=O)c1ccc(C(C)(C)C)cc1`, which inhibition is on record?
**A.** The inhibition was 67.2% (active).

**Q.** For `COc1ccc(-n2c(C)cc(C(=O)CSc3nnc(-c4cccs4)o3)c2C)cc1`, which inhibition is on record?
**A.** Its inhibition is 90.8% (active).

**Q.** `O=C(NC1(C(F)(F)F)NC(=O)N(Cc2cccnc2)C1=O)c1ccccc1Cl` (stereo not drawn) was tested. Which inhibition did it give?
**A.** The inhibition was 2.6%.

**Q.** How did the inhibition turn out when `O=C(c1ccc(O)cc1)c1ccc(C(=O)O)c(C(=O)O)c1` was run?
**A.** Its inhibition is -15.8%.

**Q.** Which inhibition does the source give for `CCOC(=O)c1ccc(NC(=O)CSc2nnc(COc3ccccc3OC)n2C)cc1` here?
**A.** The inhibition was 11.7%.

**Q.** How did the inhibition turn out when `Cc1nc2cc(NC(=O)CSc3nc4c(C)cccc4cc3C#N)ccc2s1` was run?
**A.** Its inhibition is 25.5%.

**Q.** How did the inhibition turn out when `COc1cc(-c2nnc(Cn3cc(C(F)(F)F)ccc3=O)o2)cc(OC)c1OC` was run?
**A.** The inhibition was 12%.

**Q.** Which inhibition does the source give for `CN(C)c1ccc(/C=C2\NC(=S)N(Cc3ccccc3)C2=O)cc1` here?
**A.** Its inhibition is 66.2% (active).

**Q.** Which inhibition does the source give for `COc1ccc(C(=S)Nc2ccccc2)cc1` here?
**A.** The inhibition was 15%.

**Q.** Which inhibition does the source give for `COc1ccccc1-c1nnc(SCC(=O)Nc2cc(C)on2)o1` here?
**A.** The inhibition was -64.2%.

**Q.** For `Cn1c(=O)cc(SCC(=O)N2CCN(C(=O)c3ccco3)CC2)c2ccccc21`, which inhibition is on record?
**A.** The inhibition was -14%.
